From PubChem BioAssay come the findings set out here.

For some of these results: Potency and affinity values are given separately. Activity calls are given as the source filed them.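 The calls were made as follows, unless noted: active = primary screen hit whose fluorescence ratio, in both repeats, exceeds the weak agonist control mean by 3 SD; inactive = the rest.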

In general, inhibition refers to the share of the control response that was lost under treatment.

The test system of assay [1] is TRPC4 beta (transient receptor potential cation channel C4), mouse. Kind of assay: activators of mouse TRPC4 channel, confirmation, cell-based, Fluo4 calcium, HEK293 TRPC4beta/mu-opioid, duplicates, 10 µM (AID 2426;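 active = fluorescence ratio normalized to control raised more than 50% in primary screen plus both repeat runs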). The settings on record: Fluo4 calcium fluorescence, at 10 µM; hits give high values.
Assay [2] relates to transient receptor potential cation channel C4 beta (TRPC4), mouse. Kind of assay: activators of mouse TRPC4 channel, confirmation, cell-based, second round, Fluo4, HEK293 TRPC4beta/mu-opioid, 1 µM (AID 2461;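 active = primary screen active and over 50% activation in each of two duplicate runs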). The settings on record: Fluo4 calcium fluorescence, at 1 µM; hits give high values.
Assay [3] concerns TRPC4 (transient receptor potential cation channel C4 beta), mouse. Put plainly: positive allosteric modulators of mouse TRPC4, confirmation, cell-based, second round, Fluo-4, HEK293 TRPC4beta/mu-opioid, 1 µM (AID 2554). The settings on record: DAMGO EC20, Fluo-4 calcium flux, at 1 µM; hits give high values.
Assay [4] has as its system TRPC4 beta (transient receptor potential cation channel C4), mouse. Kind of assay: positive allosteric modulators of mouse TRPC4, confirmation, cell-based, Fluo-4, HEK293 TRPC4beta/mu-opioid (AID 2555;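 active = primary screen hit whose calcium fluorescence ratio, in both repeats, exceeds the weak agonist control mean by 3 SD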). As to conditions: DAMGO EC20, Fluo-4 calcium flux, at 10 µM; hits give high values.
In assay [5] the target is Short transient receptor potential channel 4 (Mus musculus) (UniProt Q9QUQ5). Put plainly: inhibitors of mouse TRPC4 channel, confirmation, cell-based, Fluo4, HEK293 TRPC4beta/mu-opioid (AID 2636;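 active = calcium signal cut by more than 3 SD below the full-agonist control yet still positive, in both repeats and the earlier primary screen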). The settings on record: DAMGO, Fluo4 calcium flux, at 10 µM; hits give high values. (A change in cytosolic calcium serves as a functional read-out for many receptors and channels.)
Chain of Short transient receptor potential channel 4 (Mus musculus) (Q9QUQ5 whole entry, looked up): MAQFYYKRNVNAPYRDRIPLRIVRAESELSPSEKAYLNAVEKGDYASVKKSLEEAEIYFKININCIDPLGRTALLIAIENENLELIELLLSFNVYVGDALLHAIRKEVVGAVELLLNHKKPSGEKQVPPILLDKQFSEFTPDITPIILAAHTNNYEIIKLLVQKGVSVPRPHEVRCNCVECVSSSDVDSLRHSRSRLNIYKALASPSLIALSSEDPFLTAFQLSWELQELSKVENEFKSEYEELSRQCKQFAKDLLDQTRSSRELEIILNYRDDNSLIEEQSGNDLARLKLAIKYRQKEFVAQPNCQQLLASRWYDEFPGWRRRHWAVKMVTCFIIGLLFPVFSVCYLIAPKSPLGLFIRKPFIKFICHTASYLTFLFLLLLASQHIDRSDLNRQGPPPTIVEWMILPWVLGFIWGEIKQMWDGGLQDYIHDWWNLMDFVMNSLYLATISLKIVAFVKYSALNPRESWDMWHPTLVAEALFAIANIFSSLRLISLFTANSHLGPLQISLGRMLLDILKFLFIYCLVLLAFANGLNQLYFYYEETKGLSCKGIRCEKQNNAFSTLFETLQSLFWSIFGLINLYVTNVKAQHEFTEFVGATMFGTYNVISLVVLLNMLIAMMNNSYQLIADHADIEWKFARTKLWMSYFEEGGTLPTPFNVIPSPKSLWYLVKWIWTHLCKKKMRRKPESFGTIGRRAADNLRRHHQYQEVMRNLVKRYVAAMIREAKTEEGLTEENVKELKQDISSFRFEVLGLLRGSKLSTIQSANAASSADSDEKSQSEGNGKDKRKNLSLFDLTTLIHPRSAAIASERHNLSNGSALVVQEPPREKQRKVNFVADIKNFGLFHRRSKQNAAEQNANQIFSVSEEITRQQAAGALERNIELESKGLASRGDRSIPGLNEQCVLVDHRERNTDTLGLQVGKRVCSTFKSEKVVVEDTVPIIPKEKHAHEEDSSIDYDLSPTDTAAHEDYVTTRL

Assay [6] shares this target. Kind of assay: inhibitors of mouse TRPC4 channel, confirmation, cell-based, second round, Fluo4, HEK293 TRPC4beta/mu-opioid, 1 µM (AID 2637;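 active = calcium signal ratio cut to more than 3 SD under the fully stimulated control mean yet still positive, in both repeats and the primary screen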). As to conditions: Fluo4 calcium flux, DAMGO, at 1 µM; hits give high values.
Assay [7] shares this target. Put plainly: mouse TRPC4 channel activators, dose response, cell-based, HEK293 TRPC4/mu-opioid, Fluo-4 calcium (AID 434937;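 active = primary screen activator hit with a dose response curve and TRPC4 channel activation at any tested dose; inactive = no activation, no dose response, or not a primary hit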).
The target is the same in assay [8]. Put plainly: TRPC4 positive allosteric modulators, dose response, cell-based, HEK293 TRPC4/mu-opioid, Fluo-4 calcium, EC20 DAMGO (AID 434941;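 active = earlier screen potentiator hit that boosts the TRPC4 ion channel at some dose, with a dose response; inactive = no potentiation, no dose response, or not a prior hit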;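 also: calcium entry triggered by an EC20 dose of DAMGO at the co-expressed mu-opioid receptor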).
For assay [9] the target is unchanged. Kind of assay: mouse TRPC4 channel inhibitors, dose response, cell-based, HEK293 TRPC4/mu-opioid, Fluo-4 calcium (AID 434942;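 active = primary screen inhibitor hit that blocks the TRPC4 channel at some tested dose, yielding a dose curve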).
In assay [10] the target is Short transient receptor potential channel 6 (Mus musculus) (UniProt Q61143). Kind of assay: inhibition of mouse TRPC6 channel, confirmation, selectivity assay for TRPC4 inhibitor project, cell-based, HEK293, membrane potential dye, duplicate (AID 434948;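 active = active in primary screen and both duplicates, each dropping signal beyond three positive-control SD with fluorescence still positive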). As to conditions: HEK293 TRPC6, membrane potential dye fluorescence, at 10 µM, stimulated with maximal-effect acetylcholine; hits give high values.
Chain of Short transient receptor potential channel 6 (Mus musculus) (Q61143 whole entry, looked up): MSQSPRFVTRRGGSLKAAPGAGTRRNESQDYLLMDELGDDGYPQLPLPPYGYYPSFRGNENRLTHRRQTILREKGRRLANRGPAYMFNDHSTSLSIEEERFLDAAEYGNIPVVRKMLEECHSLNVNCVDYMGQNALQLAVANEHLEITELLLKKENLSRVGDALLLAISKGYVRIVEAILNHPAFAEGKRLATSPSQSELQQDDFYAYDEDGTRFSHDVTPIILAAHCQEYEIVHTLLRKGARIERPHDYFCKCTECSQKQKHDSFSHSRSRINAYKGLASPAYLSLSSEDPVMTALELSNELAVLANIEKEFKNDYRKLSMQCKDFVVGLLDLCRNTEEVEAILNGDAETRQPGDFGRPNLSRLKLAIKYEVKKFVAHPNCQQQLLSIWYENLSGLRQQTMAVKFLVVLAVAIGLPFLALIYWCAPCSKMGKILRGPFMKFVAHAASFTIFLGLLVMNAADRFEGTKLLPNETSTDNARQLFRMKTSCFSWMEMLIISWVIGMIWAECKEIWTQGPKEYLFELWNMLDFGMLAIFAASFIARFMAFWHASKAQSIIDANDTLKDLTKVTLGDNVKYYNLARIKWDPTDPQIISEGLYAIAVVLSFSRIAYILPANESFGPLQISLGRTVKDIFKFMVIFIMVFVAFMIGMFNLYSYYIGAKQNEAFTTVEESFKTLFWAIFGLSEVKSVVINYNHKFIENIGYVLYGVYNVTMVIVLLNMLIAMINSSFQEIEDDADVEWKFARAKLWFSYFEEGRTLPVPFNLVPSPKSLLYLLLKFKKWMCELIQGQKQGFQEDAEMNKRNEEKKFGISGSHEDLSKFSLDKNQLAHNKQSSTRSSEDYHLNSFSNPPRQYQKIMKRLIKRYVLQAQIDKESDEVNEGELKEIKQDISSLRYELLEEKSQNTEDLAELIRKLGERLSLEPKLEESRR

Assay [11] has the same target. Put plainly: activation of mouse TRPC6 channel, confirmation, selectivity assay for TRPC4 activator project, cell-based, HEK293, membrane potential dye, duplicate (AID 434950;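 active = membrane potential signal rise above negative control mean plus 3 SD in both duplicates, also active in the earlier TRPC4 screen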). As to conditions: HEK293 TRPC6, membrane potential fluorescence, at 10 µM; hits give high values.
The target is the same in assay [12]. Put plainly: TRPC6 potentiation by TRPC4 potentiator hits, confirmation, selectivity assay for TRPC4 potentiator project, HEK293 cells, membrane potential dye, duplicate (AID 434952;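 active = compound raising the membrane signal above positive-control mean plus 3 SD in both repeats, and a primary screen hit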). The settings on record: HEK293 TRPC6, membrane potential dye fluorescence, at 10 µM, maximal acetylcholine added after compound; hits give high values.
The target of assay [13] is Short transient receptor potential channel 4 (Mus musculus) (UniProt Q9QUQ5). Kind of assay: calcium flux activators in TRPC4/5HT1a cells, counter-screen for TRPC4 activator project, cell-based, second counter screen, HEK293 TRPC4/5HT1a, Fluo-4 (AID 434977;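 active = calcium signal rise above buffer-control mean plus 5 SD in both duplicates, and also a hit in the primary screen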). As to conditions: Fluo-4 calcium flux, at 10 µM; hits give high values.
Assay [14] is described as follows: calcium flux inhibitors in TRPC4/5HT1a cells, confirmation, counter-screen for TRPC4 inhibitor project, cell-based, second counter screen, HEK293 TRPC4/5HT1a, Fluo-4 (AID 434978;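 active = primary screen active whose calcium signal fell more than 3 SD beyond the full-serotonin control mean in both duplicate plates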;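 as to outcome: serotonin given first at submaximal then at maximal dose after compound preincubation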). The settings on record: Fluo-4 calcium flux, at 10 µM, serotonin added to trigger calcium flux; hits give high values.
The test system of assay [15] is TRPC4 (mouse), co-expressed with 5HT1a in HEK293. Kind of assay: calcium flux potentiators in TRPC4/5HT1a cells, confirmation, counter-screen for TRPC4 potentiator project, cell-based, second counter screen, HEK293 TRPC4/5HT1a, Fluo-4 (AID 434979;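 active = signal rise over 3 SD above mean of control wells given weak agonist, in both repeats and first screen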). As to conditions: Fluo-4 calcium flux, at 10 µM, serotonin added at its EC20 dose; hits give high values.
The nature of assay [16]: calcium flux activation in mu-opioid HEK293 cells, confirmation, counter-screen for TRPC4 activator project, cell-based, HEK293 mu-opioid receptor line (AID 449723;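 active = hit in primary screen, with calcium signal over 5 SD above buffer well mean in both duplicates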;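 also: counter screen cells carry the mu-opioid receptor alone and lack TRPC4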). The settings on record: Fluo-4 calcium fluorescence, at 10 µM; hits give high values.
Assay [17] in a line: calcium flux enhancement in mu-opioid HEK293 cells, confirmation, counter-screen for TRPC4 allosteric potentiator project, cell-based, HEK293 mu-opioid receptor line (AID 449724;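 active = calcium signal rise more than 3 SD above the low-dose agonist control mean, in both duplicate plates and the primary screen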;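 also: HEK293 cells carrying mu-opioid receptor only with no TRPC4 channel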). As to conditions: Fluo-4 calcium flux, at 10 µM, compound added before EC20 DAMGO stimulus; hits give high values.
Assay [18] is described as follows: thallium flux activation in parental CHO cells, counter-screen for KCNQ1 potentiator project (AID 493006;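 active = duplicate-averaged activation above buffer control mean plus 5 SD of those controls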;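 also: fluorescence ratio of max minus min over baseline after K+ and Tl+ depolarization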). The settings on record: parental CHO-K1 cells, FluxOR thallium flux, at 10 µM; hits give high values. For orientation: Counterscreens check selectivity or assay interference.
Assay [19] concerns the target Potassium voltage-gated channel subfamily KQT member 1 (Homo sapiens) (UniProt P51787). Kind of assay: KCNQ1 potassium channel potentiators, confirmation, FluxOR thallium flux, CHO cells, duplicates (AID 493007;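 active = potentiation averaged over duplicate wells exceeding buffer-only control mean by more than 3 SD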;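 also: 0% = buffer-only wells and 100% = R-L3 activator control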). The settings on record: KCNQ1 cell line, FluxOR thallium flux fluorescence, at 10 µM; hits give high values, % of reference activator effect, buffer zero.
Assay [20] addresses Potassium voltage-gated channel subfamily KQT member 2 (Rattus norvegicus) (UniProt O88943). Kind of assay: rat KCNQ2 channel potentiation, selectivity assay for KCNQ1 potentiator project, KCNQ2-CHO-K1 cells (AID 493009;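 active = mean duplicate potentiation above the buffer control mean plus 5 SD of buffer wells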;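 also: assay conditions were tuned for KCNQ1 rather than KCNQ2 modulators; signal is max minus min fluorescence divided by baseline after thallium stimulus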). As to conditions: FluxOR thallium flux fluorescence, at 10 µM; hits give high values, scaled: buffer 0, activator control 100.

Chain of Potassium voltage-gated channel subfamily KQT member 1 (Homo sapiens) (P51787 whole entry, looked up): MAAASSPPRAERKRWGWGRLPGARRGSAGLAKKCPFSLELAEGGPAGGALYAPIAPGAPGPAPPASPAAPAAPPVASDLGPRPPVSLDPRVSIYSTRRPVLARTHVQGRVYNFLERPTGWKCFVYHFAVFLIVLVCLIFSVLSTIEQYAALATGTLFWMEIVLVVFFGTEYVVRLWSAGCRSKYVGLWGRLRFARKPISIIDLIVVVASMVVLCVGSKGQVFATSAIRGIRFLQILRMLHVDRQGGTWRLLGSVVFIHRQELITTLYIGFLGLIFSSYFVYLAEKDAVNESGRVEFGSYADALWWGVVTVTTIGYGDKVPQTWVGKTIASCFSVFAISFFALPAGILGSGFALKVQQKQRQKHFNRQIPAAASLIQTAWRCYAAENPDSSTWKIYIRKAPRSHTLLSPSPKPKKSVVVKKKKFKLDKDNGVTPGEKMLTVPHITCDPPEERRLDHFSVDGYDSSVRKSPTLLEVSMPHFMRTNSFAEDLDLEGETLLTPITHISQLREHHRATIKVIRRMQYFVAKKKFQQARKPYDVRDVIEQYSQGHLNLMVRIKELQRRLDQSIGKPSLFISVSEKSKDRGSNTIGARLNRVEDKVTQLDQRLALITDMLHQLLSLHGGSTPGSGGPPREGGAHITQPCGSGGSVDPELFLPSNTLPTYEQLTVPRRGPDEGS
Chain of Potassium voltage-gated channel subfamily KQT member 2 (Rattus norvegicus) (O88943 whole entry, looked up): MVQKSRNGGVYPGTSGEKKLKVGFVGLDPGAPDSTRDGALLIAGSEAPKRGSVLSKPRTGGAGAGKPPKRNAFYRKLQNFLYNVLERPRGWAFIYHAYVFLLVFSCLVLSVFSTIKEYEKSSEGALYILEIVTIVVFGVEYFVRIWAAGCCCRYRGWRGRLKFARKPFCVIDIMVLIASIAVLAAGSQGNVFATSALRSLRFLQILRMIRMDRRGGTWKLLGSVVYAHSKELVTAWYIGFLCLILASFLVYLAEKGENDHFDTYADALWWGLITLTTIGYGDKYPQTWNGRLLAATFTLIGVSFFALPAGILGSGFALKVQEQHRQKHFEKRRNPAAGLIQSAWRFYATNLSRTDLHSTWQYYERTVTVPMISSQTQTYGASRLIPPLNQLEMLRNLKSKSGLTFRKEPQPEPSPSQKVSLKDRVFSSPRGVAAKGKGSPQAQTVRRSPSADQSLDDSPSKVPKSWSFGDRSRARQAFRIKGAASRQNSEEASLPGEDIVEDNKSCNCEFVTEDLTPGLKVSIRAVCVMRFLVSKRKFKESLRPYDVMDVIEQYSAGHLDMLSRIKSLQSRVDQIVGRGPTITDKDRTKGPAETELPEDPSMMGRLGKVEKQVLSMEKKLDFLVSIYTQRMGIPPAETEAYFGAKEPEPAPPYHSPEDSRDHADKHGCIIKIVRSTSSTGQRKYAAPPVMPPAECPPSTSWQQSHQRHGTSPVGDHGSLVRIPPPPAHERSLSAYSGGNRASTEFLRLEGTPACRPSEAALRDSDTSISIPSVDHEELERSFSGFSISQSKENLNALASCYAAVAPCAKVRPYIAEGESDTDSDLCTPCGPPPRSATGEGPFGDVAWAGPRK

Consider `COc1ccc(Cl)c2sc(N(CCN(C)C)C(=O)c3ccc4c(c3)OCCO4)nc12`, for which the outcome in [1], in assay [2], in [5], in assay [6], in assay [7] and in [8] was inactive. For the same compound, the outcome in assay [9], in assay [10], in [11], in assay [12], in assay [13] and in [14] was inactive. Besides, the outcome in assay [15], in assay [16] and in [17] was inactive. Further, the potentiation in assay [3] is 9% (active); in [4] it was 26% (active).

Regarding `Cc1sc(NC(=O)C2CCCCC2C(=O)O)c(C(N)=O)c1-c1ccc(C(C)(C)C)cc1` (centres undefined), the outcome in assay [1], in [2], in assay [3], in [4], in [6] and in assay [7] was inactive. The result in assay [8], in [9], in [10], in [11], in assay [12] and in assay [13] was inactive. The result in [15], in [16] and in assay [17] was inactive. Besides, the inhibition is 95% (active) in assay [5] and 18.7% (active) in assay [14].

For `Clc1ccc(OCCCc2nc(-c3ccncc3)no2)c(Cl)c1`, the result in assay [1], in [2], in assay [3], in [4], in assay [6] and in assay [7] was inactive. Moreover, the outcome in [8], in assay [9], in assay [10], in [11], in [12] and in assay [13] was inactive. Besides, the result in [15], in assay [16] and in [17] was inactive. Also, the figures for the inhibition in [5] and in assay [14] were 91% (active) and 30.7% (active), respectively.

Take `Cc1cc(N2CCN(C)CC2)n2cc(-c3ccc(F)cc3)nc2n1`: the result in assay [1], in assay [2], in [4], in assay [5], in assay [6] and in assay [7] was inactive. For the same compound, the outcome in assay [8], in assay [9], in assay [10], in [11], in assay [12] and in [13] was inactive. In addition, the outcome in assay [14], in [16] and in assay [17] was inactive. The potentiation in assay [3] was 11% (active); in [15], 26.1% (active).

Consider `CN(C)c1ccc(NC(=O)C2C3C=CC(C3)C2C(=O)O)cc1` (centres undefined), for which the result in [1], in [2], in assay [3], in assay [4], in assay [5] and in assay [6] was inactive. The outcome in assay [7], in [8], in [9], in assay [10], in assay [11] and in [12] was inactive. The outcome in assay [13], in [14], in assay [15], in assay [16] and in [17] was inactive.

With `CN(C)S(=O)(=O)N1CCC(CCCC2CCN(S(=O)(=O)N(C)C)CC2)CC1`, the result in [1], in [2], in assay [3], in assay [5], in assay [6] and in [7] was inactive. The outcome in assay [8], in [9], in assay [10], in [11], in assay [12] and in assay [13] was inactive. For the same compound, the result in [14], in assay [16] and in assay [17] was inactive. The potentiation was 11% (active) in [4], 8.71% (active) in assay [15], 99.5% (active) in [19] and 288% (active) in [20]. In [18], the activation is 228% (active).

In the case of `Cc1ccc(Cl)cc1N1CCN(Cc2nc3c(c(=O)[nH]c(=O)n3C)n2Cc2ccccc2F)CC1`, the result in [1], in assay [2], in assay [3], in [4], in [5] and in [6] was inactive. Moreover, the outcome in [7], in assay [8], in [9], in assay [10], in [11] and in assay [12] was inactive. Besides, the result in assay [13], in assay [14], in assay [16] and in assay [17] was inactive. For the same compound, the potentiation in assay [15] was 25.8% (active).

As to `CC(=O)N1CC(c2ccccc2)C(c2ccc(Cl)cc2)=N1` (centres undefined), the result in assay [1], in assay [2], in assay [3], in [4], in assay [5] and in assay [6] was inactive. Moreover, the outcome in assay [7], in assay [8], in [9], in assay [10], in assay [11] and in assay [12] was inactive. Further, the outcome in assay [13], in assay [14], in [15], in assay [16] and in assay [17] was inactive.
